In PubChem BioAssay (NCATS) one finds Potency data, which are given here for 40 compounds.

Structures are written as SMILES. “And” between values parts separate entries of the source, which are not always exact repeats. Identical values can stand only once. Results filed as inconclusive are left out. A call without a number means that no potency is given here. The source made the active and inactive calls. The call rests on the fitted dose curve; in most records, active means well fitted inhibition curve with a large enough effect; inconclusive means small, poorly fitted or top-dose-only effect; inactive means flat fitted curve, though single readings scatter.
Potency means the concentration at half of the fitted maximal effect.

In the experiment the test system is MCC-26. Kind of experiment: qHTS assay to identify novel small-molecules to repurpose for Merkel cell carcinoma treatment (AID 1296009). Further: nearly all actives have a fitted effect of over 60% in size. Particulars: MCC and control cell lines, CellTiter-Glo viability, 72 h; series mostly up to 46 µM. The source says:
MCC is a rare and aggressive neuroendocrine skin cancer with limited treatment options. Approximately 80% of MCCs have the Merkel cell polyomavirus (MCPyV) DNA integrated into the host genome (virus-positive: VP-MCC) and viral oncogenes drive oncogenesis. The remaining MCCs are virus-negative (VN-MCC) and are caused by UV mutagenesis. To identify novel treatments for VP-MCC and/or VN-MCC we screened three VP-MCC cell lines (WAGA, MKL-1, MKL-2), three VN-MCC cell lines (MCC-13, MCC-26, UISO), and four immortalized, non-transformed control cell lines (HaCaT, HEK293T, CRL7250, NIH-3T3) against ~2,400 compounds in the NCGC Pharmaceutical Collection (NPC) and ~1,900 compounds in the Mechanism Interrogation PlatE (MiPE). Using cell viability as a readout (CellTiter-Glo assay) we found both overlapping and distinct drugs that can be repurposed for the treatment of VP-MCC and VN-MCC.
A high-throughput screen was conducted in 1536-well white flat bottom plates (Corning) on a Kalypsys robotic system. Cell lines WAGA, MKL-1, MKL-2, MCC-13, MCC-26, UISO, HaCaT, HEK293T, CRL7250, and NIH-3T3 were screened against 2 small molecule annotated drug libraries NPC and MIPE in dose response (8 and 11 pt. respectively) measuring cell viability after 72 hours of incubation. […] A 1,536 pintool (Kalypsys) was used to transfer 23 nL of compound in DMSO to the 1,536-well assay plates. After 72 hr incubation at 37 degree celsius, 2.5 uL of CellTiter-Glo (Promega) was dispensed into each well using a BiorapTR. Plates were incubated at room temperature for 10 min, transferred to a ViewLux (PerkinElmer) and the luminescence was recorded using an exposure time of 2 seconds. Relative luminescence units (RLUs) were normalized to in-plate controls (no cells as a positive (cytotoxicity) control, DMSO as negative control) and the normalized data was processed using NCATS in-house software.
With `CN1C2CCC1CC(OC(=O)C(CO)c1ccccc1)C2` (stereo not given), the Potency entry is “inactive”.

Turning to `Nc1ccn([C@H]2CC[C@@H](CO)O2)c(=O)n1`, the Potency entry is “inactive”. For `COC(=O)Nc1nc2ccc(C(=O)c3cccs3)cc2[nH]1`, the Potency is 132 nM (active). For the compound `Clc1ccc2nsnc2c1NC1=NCCN1`, the Potency result was “inactive”. `CCOC(=O)C(C)(C)Oc1ccc(Cl)cc1`: the Potency entry was “inactive”. With `O=C(Nc1ccc([N+](=O)[O-])cc1Cl)c1cc(Cl)ccc1O`, the Potency entry is “inactive”. The same measure for `CCN1CCCC1CNC(=O)c1cc(S(=O)(=O)CC)c(N)cc1OC` (stereo not given): “inactive”; for `CCc1cccc2c3c([nH]c12)C(CC)(CC(=O)O)OCC3` (stereo not given): “inactive”; for `CC(C)C(=O)Nc1ccc([N+](=O)[O-])c(C(F)(F)F)c1`: “inactive”. In the case of `CN1CCN(CCCN2c3ccccc3Sc3ccc(Cl)cc32)CC1` it was “inactive”; in that of `C[C@@H]1CC(=O)NN=C1c1ccc(NN=C(C#N)C#N)cc1`, “inactive”; in that of `Cc1cnc(C(=O)NCCc2ccc(S(=O)(=O)NC(=O)NC3CCCCC3)cc2)cn1`, “inactive”. In the case of `COc1ccc2[nH]cc(CCNC(C)=O)c2c1` it was “inactive”; in that of `O=C1c2c(O)ccc(O)c2C(=O)c2c(NCCNCCO)ccc(NCCNCCO)c21`, 1.87 µM (active) and 596 nM (active); in that of `CC(C)NCC(O)COc1ccc(CCOCC2CC2)cc1` (stereo not given), “inactive”. In the case of `CCC1(C)CC(=O)NC1=O` (stereo not given), the Potency result was “inactive”.

In the case of `C[C@H]1c2cccc(O)c2C(O)=C2C(=O)[C@]3(O)C(O)=C(C(N)=O)C(=O)[C@@H](N(C)C)[C@@H]3[C@@H](O)[C@@H]21`, the Potency result is “inactive”.

`COc1ccccc1N1CCN(CC(O)COc2cccc3ccccc23)CC1` (stereo not given): the Potency result was “inactive”.

On to `OCCN1CCN(CCCN2c3ccccc3Sc3ccc(C(F)(F)F)cc32)CC1`, for which the Potency entry is “inactive”.

Consider `Cc1cn([C@H]2C=C[C@@H](CO)O2)c(=O)[nH]c1=O`, for which the Potency result is “inactive”.

Turning to `CCCNCC(O)COc1ccccc1C(=O)CCc1ccccc1` (stereo not given), the Potency entry is “inactive”. The same measure for `N[C@@H](Cc1c[nH]c2ccc(O)cc12)C(=O)O`: “inactive”; for `CC(CCc1ccc(O)cc1)NCCc1ccc(O)c(O)c1` (stereo not given): “inactive”. As to `CN1CCC(=C2c3ccccc3C=Cc3ccccc32)CC1`, the Potency entry was “inactive”. In the case of `CC12CC3CC(C)(C1)CC(N)(C3)C2` it was “inactive”; in that of `COc1ccccc1OCC(O)CN1CCN(CC(=O)Nc2c(C)cccc2C)CC1` (stereo not given), “inactive”; in that of `Cc1ccccc1N1C(=O)c2cc(S(N)(=O)=O)c(Cl)cc2NC1C` (stereo not given), “inactive”. Take `O=C1Cc2cc(CCN3CCN(c4nsc5ccccc45)CC3)c(Cl)cc2N1`: the Potency result was “inactive”. As to `COc1ccc(C2CNC(=O)C2)cc1OC1CCCC1` (stereo not given), the Potency entry is “inactive”. `O=c1c(O)c(-c2ccc(O)c(O)c2)oc2cc(O)cc(O)c12`: the Potency result was “inactive”. On to `COc1nc(C)nc(Cl)c1NC1=NCCN1`, for which the Potency entry is “inactive”. In the case of `O=c1c(-c2ccc(O)cc2)coc2cc(O)cc(O)c12` it was “inactive”; in that of `Cc1cc(C(C)(C)C)cc(C)c1CC1=NCCN1`, “inactive”. In the case of `CN(C)c1nc(N(C)C)nc(N(C)C)n1` it was “inactive”; in that of `COc1ccc2c(c1)c(CC(=O)O)c(C)n2C(=O)c1ccc(Cl)cc1`, “inactive”. `Cc1ccc(C(=O)Nc2ccc(S(=O)(=O)O)c3cc(S(=O)(=O)O)cc(S(=O)(=O)O)c23)cc1NC(=O)c1cccc(NC(=O)Nc2cccc(C(=O)Nc3cc(C(=O)Nc4ccc(S(=O)(=O)O)c5cc(S(=O)(=O)O)cc(S(=O)(=O)O)c45)ccc3C)c2)c1`: the Potency entry was “inactive”. `COc1ccccc1OCCNCC(O)COc1cccc2[nH]c3ccccc3c12` (stereo not given): the Potency entry is “inactive”. The same measure for `COc1ccc(CCN(C)CCCC(C#N)(c2ccc(OC)c(OC)c2)C(C)C)cc1OC` (stereo not given): “inactive”; for `CN1C(C(=O)Nc2ccccn2)=C(O)c2ccccc2S1(=O)=O`: “inactive”. In the case of `Clc1ccccc1C(c1ccccc1)(c1ccccc1)n1ccnc1` it was “inactive”.
